{"source": "paper PMC7819943", "about": "“Rice protein-binding microarrays: a tool to detect cis-acting elements near promoter regions in rice”", "note": "The full ranking holds about 39,000 sequences; the median of “fluorescence intensity (a.u.)” is about 4,300, and the highest 2% start at about 39,000. What follows is part of a selection rich in the highest values, with near analogues and random picks from the rest.", "data": [{"target": "T1, OsSMF1 (Oryza sativa, UniProt Q6ZLB0 1-436)", "T1 sequence": "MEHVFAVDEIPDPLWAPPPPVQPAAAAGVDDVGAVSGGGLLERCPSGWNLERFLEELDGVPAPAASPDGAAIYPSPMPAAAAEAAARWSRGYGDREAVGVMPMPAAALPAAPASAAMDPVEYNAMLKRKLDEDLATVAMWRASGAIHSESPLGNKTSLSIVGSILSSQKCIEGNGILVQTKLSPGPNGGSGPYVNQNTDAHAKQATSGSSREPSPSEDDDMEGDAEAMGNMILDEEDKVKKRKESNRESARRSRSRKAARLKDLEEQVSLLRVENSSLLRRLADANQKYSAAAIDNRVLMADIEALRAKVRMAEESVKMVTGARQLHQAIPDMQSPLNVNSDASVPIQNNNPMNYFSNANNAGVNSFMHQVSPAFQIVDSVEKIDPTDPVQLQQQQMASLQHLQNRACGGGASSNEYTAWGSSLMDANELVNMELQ", "test": "protein-binding microarray (RPBM); PBS, 2% BSA, 51.3 ng/ul salmon testes DNA, 50 uM zinc acetate, 200 nM TF, 25 C, 1 h; high values mean tight binding", "settings": "protein: recombinant; tags: N-terminal polyhistidine and DsRed monomer fusion (pET32a); chain copies: 2; label: CyDye5-dUTP incorporated in the synthesized complementary strand; 3' TTTTT single-stranded linker to array surface; dsDNA, one strand shown", "outline": "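Per-feature fluorescence intensity (arbitrary units), read on an Axon 4000B scanner, is the binding signal. Transcription factors carrying an N-terminal polyhistidine tag and DsRed fusion were expressed in E. coli BL21-CodonPlus and purified on Ni–NTA. A custom Agilent array, made double-stranded by primer extension with Cy5-dUTP and blocked with 2% BSA, was incubated with 200 nM protein in PBS, 2% BSA, salmon testes DNA and 50 µM zinc acetate at 25 °C for 1 h and then washed.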", "values": [{"sequence": "TATAGTTGTGTACTAGTGTCACTCACGCCACCCGTCTCATCGGAGTCACCTAGTGCAG", "binding signal": "3670 fluorescence intensity (a.u.)"}, {"sequence": "ATGCTATATAAATGCCACGTTGTGCGAAGACCAAGTCAACCGGAGTCACCTAGTGCAG", "binding signal": "3510 fluorescence intensity (a.u.)"}, {"sequence": "CTCGGCTGTTGCGCCTTCGTTTTGCACCGAGGCTGTGCTACGGAGTCACCTAGTGCAG", "binding signal": "55500 fluorescence intensity (a.u.)"}, {"sequence": "GTTCCCTTTGTATTTCACACCTTGAGATGGTGACTGATCCCGGAGTCACCTAGTGCAG", "binding signal": "3940 fluorescence intensity (a.u.)"}, {"sequence": "GAGAATGATGTATGCACGCAGATGACATGGTATGATGAACCGGAGTCACCTAGTGCAG", "binding signal": "4370 fluorescence intensity (a.u.)"}, {"sequence": "GTTAGCGTGGCATGCCACGTCATCTCACGAAGCGGGTTAGCGGAGTCACCTAGTGCAG", "binding signal": "18100 fluorescence intensity (a.u.)"}, {"sequence": "CTCCAGCATCGCCACCGGGTCCCCGTACGGGTTCTTCGGGCGGAGTCACCTAGTGCAG", "binding signal": "3620 fluorescence intensity (a.u.)"}, {"sequence": "TTAGCCATTGCTACTTGCTTGCAGCGCGCGTGTCGGCTAGCGGAGTCACCTAGTGCAG", "binding signal": "25300 fluorescence intensity (a.u.)"}, {"sequence": "GATCCCGGGCCCGGCCCACTGGCCCAGTCAACTAATCCTCCGGAGTCACCTAGTGCAG", "binding signal": "53100 fluorescence intensity (a.u.)"}, {"sequence": "TTTCGGTCATGAAAACTCAGGACCAAATTTCATCCAAATACGGAGTCACCTAGTGCAG", "binding signal": "29300 fluorescence intensity (a.u.)"}, {"sequence": "CATTTATAACTTTGCTGTGTTTCACTGATGCAGGTTTTATCGGAGTCACCTAGTGCAG", "binding signal": "3490 fluorescence intensity (a.u.)"}, {"sequence": "ATAATCTTCAGAGATCTCCTTGCCTGAAGTGTCTTATGTTCGGAGTCACCTAGTGCAG", "binding signal": "42500 fluorescence intensity (a.u.)"}, {"sequence": "ACACAGCCACGCCCGTACGCAGCTACGTACGCACGCATCACGGAGTCACCTAGTGCAG", "binding signal": "5670 fluorescence intensity (a.u.)"}, {"sequence": "GCCGAAACGCGAAGTGACAGTGACAAGGGAAGGACGGCCCCGGAGTCACCTAGTGCAG", "binding signal": "3220 fluorescence intensity (a.u.)"}, {"sequence": "TTGTGATGTCCATGTCACATGCAGTCCATTAAGGCCCTTGCGGAGTCACCTAGTGCAG", "binding signal": "5190 fluorescence intensity (a.u.)"}, {"sequence": "CCCCACTGATGATGATGATGACTCGATTCTATTCCACCGCCGGAGTCACCTAGTGCAG", "binding signal": "5550 fluorescence intensity (a.u.)"}, {"sequence": "CGGGTAGGCGAACACGTCGCTGACGCCGCACCGCTCCAGCCGGAGTCACCTAGTGCAG", "binding signal": "6760 fluorescence intensity (a.u.)"}, {"sequence": "TTGAGCAGCCTCCCTTCCCCGGCGAGCAGCCCCGCCGCCGCGGAGTCACCTAGTGCAG", "binding signal": "3720 fluorescence intensity (a.u.)"}, {"sequence": "AGCTTCGGTTTTCTTACTCAGCACAACGGGGTGGTGGCGCCGGAGTCACCTAGTGCAG", "binding signal": "5360 fluorescence intensity (a.u.)"}, {"sequence": "AATCTACTTCCTCCGTTTTATGTTATAAGACTTTCTAGCACGGAGTCACCTAGTGCAG", "binding signal": "3140 fluorescence intensity (a.u.)"}, {"sequence": "TCCATTAAGCCTCCGTTTAGTAAAGATAAAGATTGGTCAACGGAGTCACCTAGTGCAG", "binding signal": "44200 fluorescence intensity (a.u.)"}, {"sequence": "ATGATCAGATACACACTCTGGCTTGGCTTGTAGCTGCAACCGGAGTCACCTAGTGCAG", "binding signal": "50400 fluorescence intensity (a.u.)"}, {"sequence": "AAGATCATCACAATTCATCACTCACAACCACATCACATCCCGGAGTCACCTAGTGCAG", "binding signal": "3260 fluorescence intensity (a.u.)"}]}]}
